Among all 300,000 compounds or so, about 3,700 (1.2%) were called active. Inconclusive results (about 20%) are left out. The full list was thinned out, with actives kept by preference. Unmarked numbers belong to inactive results. Calls follow the shape of the full dose curve; tested in HEK293 cells.
Assay: qHTS for Inhibitors of binding or entry into cells for Lassa Virus; also: nearly all actives have a fitted effect of over 50% in size
Details: Lassa virus pseudotype entry inhibition, cell reporter; series mostly up to 37.9 µM; activity change, negative = inhibition: at the top concentration
% is scaled to controls: 0 for no effect and ±100 for the full control effect; potency is read from the fitted curve at half-maximal effect.

Structure (SMILES)	activity change, negative = inhibition	Potency
O=C(NCCc1ccco1)c1ccc(OCc2cn3ccccc3n2)cc1	-12.7% [at 46.1 µM]	
O=C(Nc1cccc(S(=O)(=O)N2CCOCC2)c1)C12CC3CC(CC(C3)C1)C2	0.293% [at 46.1 µM]	
O=C(Nc1nc2ccccc2s1)c1ccc2c(c1)OCO2		2.51 µM (active)
CCC(=O)Nc1ccc2nc(SCC(=O)N3CCc4ccccc43)sc2c1	8.37% [at 46.1 µM]	
O=C(CC1SC(=Nc2ccccc2F)N(CCN2CCOCC2)C1=O)Nc1ccc(F)cc1F (stereo not given)		11.2 µM (active)
Cc1[nH]c2ccc(S(N)(=O)=O)cc2c1C	13.6%	
O=C(c1cc(C(=O)N2CCN(c3ccc(F)cc3)CC2)cc([N+](=O)[O-])c1)N1CCN(c2ccc(F)cc2)CC1	-26.7%	
COc1ccc(-c2cc(C(=O)N(C)Cc3ccccc3)c3ccccc3n2)cc1		10 µM (active)
CN(C)S(=O)(=O)c1cccc(NC(=S)N/N=C/C(=O)c2ccccc2)c1	1.43%	
CCN(CC(=O)Nc1ccc(OC)cc1)C(=O)c1ccc(Cl)c(S(=O)(=O)N2CCCC2)c1	-5.74%	
O=c1oc2ccccc2cc1-c1cn(-c2ccccc2)c(=S)[nH]1		0.891 µM (active)
COc1ccccc1C(=O)Nc1ccc(Nc2ccccc2)cc1	8.44%	
COc1cc(NC(=O)c2ccc(-c3csc(C)n3)cc2)c(OC)cc1Cl	3.71% [at 46.1 µM]	
Cc1[nH]c2ccccc2c1C(=O)C(C)Sc1nnc(C2CC2)o1 (stereo not given)	-4.65%	
O=C(Cn1c(-c2cccs2)cc2ccccc21)NCCc1ccc(Cl)cc1	8.67% [at 46.1 µM]	
CCN(CC)S(=O)(=O)c1ccc2c(c1)c(=O)c(C(=O)N1CCN(c3cccc(Cl)c3)CC1)cn2C	-19% [at 46.1 µM]	
CN(N)c1nc(N2CCCC2)nc(N2CCCC2)n1	3.32%	
Cc1cc(NC(=O)CCC(=O)N(CC(=O)NCC2CCCO2)c2ccccc2)no1 (stereo not given)	14%	
COc1ccc(OC)c(Cc2cnc3nc(N)nc(N)c3c2C)c1		0.251 µM (active)
O=c1[nH]c2c(c(=O)n1-c1ccccc1)CCO2	-1.14%	
COc1ccc2nc(N3C(=O)C(O)=C(C(=O)c4ccco4)C3c3ccco3)sc2c1 (stereo not given)	3.18%	
O=C(Nc1nc2ccc([N+](=O)[O-])cc2s1)c1ccc(S(=O)(=O)N2CCCc3ccccc32)cc1		12.6 µM (active)
O=C(COC(=O)c1n[nH]c2ccccc12)Nc1ccccc1Br	3.48%	

Structure (SMILES)	activity change, negative = inhibition	Potency
COc1ccc(C(=O)NCCc2ccc(S(N)(=O)=O)cc2)cc1OC	1.98%	
COc1cc2c(cc1OC)CN(C(=O)c1cc(S(=O)(=O)N3CCCCC3)ccc1Cl)CC2	-0.858% [at 46.1 µM]	
CCc1ccc(NS(=O)(=O)c2ccc3[nH]cc(C(=O)NCCc4cccc(C)c4)c(=O)c3c2)cc1	11.7% [at 46.1 µM]	
Cc1ccc2c(c1)C1CN(C)CCC1N2S(=O)(=O)c1cccc(F)c1 (stereo not given)	3.79%	
Cc1ccc(C(=O)Nc2ccc(NC(=O)c3cccs3)cc2)c(C)c1	-6.7%	
COc1ccc(OCC(=O)NNC(=O)C2CCC2)cc1	-10.5%	
CCCCOc1ccc(N(CC(=O)NCC2CCCO2)C(=O)CCC(=O)Nc2cc(C)ccn2)cc1 (stereo not given)		23.1 µM (active)
COc1cccc(CNC(=O)c2ccc3c(c2)sc2nc(-c4cccc(OC)c4)cn23)c1	-0.598% [at 46.1 µM]	
NC(=O)C1CCN(C(=O)c2cccc(NC(=O)c3nsc4ccccc34)c2)CC1	-10.3% [at 46.1 µM]	
Cc1ccccc1N1CC(C(=O)Nc2nnc(SCCC3OCCO3)s2)CC1=O (stereo not given)	-10.4%	
O=c1[nH]c(CN2CCOCC2)nc2cc(Cl)ccc12	-4.94% [at 46.1 µM]	
Fc1ccc2[nH]c3c(N4CCN(Cc5ccc6c(c5)OCO6)CC4)ncnc3c2c1		15.8 µM (active)
Cc1[nH]n(C)c(=O)c1N=Nc1ccc(S(C)(=O)=O)cc1	2.14%	
CN(c1ccccc1)S(=O)(=O)c1cccc(C(=O)NNC(=O)c2ccncc2)c1	2.82% [at 46.1 µM]	
O=C(NCc1ccc(F)cc1)c1ccc2nc(N3CCCCC3)sc2c1	12% [at 46.1 µM]	
CN1CCOC1c1ccc(C2OCCN2C)cc1 (stereo not given)	0.075%	
O=[N+]([O-])c1ccc(C=Nc2ccc(Cl)cc2Cl)s1		16.4 µM (active)
COc1ccc(CCNC(=S)N2CCN(S(=O)(=O)c3ccc(Cl)cc3)CC2)cc1	0.0467%	
O=C(Nc1c[nH]c(=O)[nH]c1=O)OCc1ccccc1	25% [at 46.1 µM]	
Cc1ccc(S(=O)(=O)N2CCC(=O)N([C@H](COCc3ccccc3)C(C)C)CC2)cc1	-26.5% [at 46.1 µM]	
Cc1ccccc1NC(=S)N(CCCN1CCOCC1)Cc1cccs1	-10.1%	
COc1cc(C(=O)CCc2ccc3c(c2)OCO3)cc(OC)c1OC	-0.612% [at 46.1 µM]	
COc1ccc(-c2csc3ncnc(N4CCN(S(=O)(=O)c5ccccc5C#N)CC4)c23)cc1	-7.67%	

Structure (SMILES)	activity change, negative = inhibition	Potency
O=C(NCCc1ccccc1)c1c[nH]c2ccc(F)cc2c1=O	2.46% [at 46.1 µM]	
Cc1ccsc1C(=O)OCC(=O)c1cc(C)n(CC2CCCO2)c1C (stereo not given)		2.59 µM (active)
CCOC(=O)N1CCC(NC(=O)c2cnn(-c3cccc(C)c3)c2C2CCN(C(=O)OC(C)(C)C)CC2)CC1	8.41% [at 46.1 µM]	
O=C(CSc1cccc2cccnc12)N/N=C/c1cccnc1	-3.85% [at 46.1 µM]	
Cc1ccc(-n2ncc3c2CC(C)(C)CC3NC(=O)Cc2c(C)noc2C)cc1 (stereo not given)	-1.13%	
CCCCC(CCC(=O)Nc1ccc(C(=O)OCC)cc1)C(=O)O (stereo not given)	5.08%	
O=C(Nc1ccccc1Cl)c1ccc2nsnc2c1	1.68%	
CC(OC(=O)c1ccc(Cl)cc1O)C(=O)NCCC1=CCCCC1 (stereo not given)	2.74%	
CCN(CC)CCN(C(=O)c1ccc(S(=O)(=O)N2CCOCC2)cc1)c1nc2cc3c(cc2s1)OCCO3	1.98%	
CS(=O)(=O)c1ccc2nc(NC(=O)c3ccc(N4CCCC4=O)cc3)sc2c1	14%	
Cc1ccc(S(=O)(=O)N/N=C(\c2ccccc2)C2CC2)cc1	16.6% [at 46.1 µM]	
O=C(NC(Nc1nc2ccc([N+](=O)[O-])cc2s1)(C(F)(F)F)C(F)(F)F)c1ccccc1		0.92 µM (active)
O=C(Nc1cccc(S(=O)(=O)N2CCCCC2)c1)c1ccc2c(c1)OCO2	-18.9%	
CCOc1ccccc1NC(=S)C(=C([O-])c1ccc2c(c1)OCCO2)[n+]1ccc(CC)cc1	7.85% [at 46.1 µM]	
Cc1ccc2c(=O)cc(C(=O)Nc3sc4c(c3C(=O)NCc3cccnc3)CCCC4)oc2c1	-15.3% [at 46.1 µM]	
O=C(Nc1ccccc1C(=O)O)c1cc(S(=O)(=O)N2CCCCC2)cs1	-14.1%	
O=C(Nc1ccc2nc(SCCOc3ccccc3)sc2c1)c1ccco1	6.39% [at 46.1 µM]	
COc1ccc(CNC(=O)CN2C(=O)c3ccccc3S2(=O)=O)cc1	14%	
CSc1ncc(C(=O)Nc2ccc(C)cc2C)c(C)n1	4.12% [at 46.1 µM]	
CC(C)CC1(C)NC(=O)N(CC(=O)Nc2ccc3c(c2)OCCO3)C1=O (stereo not given)	-6.74%	
C=C(C)COc1ccc(-c2n[nH]c(C)c2-c2ccccc2OC)c(O)c1		7.08 µM (active)
COc1cc2c(cc1OC)CN(C(C)C(=O)Nc1cccc(S(=O)(=O)N3CCOCC3)c1)CC2 (stereo not given)	-4.84%	
Cc1ccc(NC(=O)c2ccc(CSc3ncnc4nc[nH]c34)cc2)c(C)c1		17.8 µM (active)

Structure (SMILES)	activity change, negative = inhibition	Potency
O=C(NCCCN1CCCC1=O)C(=O)NCC1OCCN1S(=O)(=O)c1ccc(Br)cc1 (stereo not given)	12.8%	
Cc1ccc(SCC(=O)N2CCN(c3ccc(F)cc3)CC2)cc1	-2.07% [at 46.1 µM]	
COC(=O)CC(CC(=O)OC)n1cccc1	19.3% [at 46.1 µM]	
CC(/C=C/c1ccccc1)=N\NC(=O)C1CC1(C)c1ccccc1 (stereo not given)		1.03 µM (active)
COC(=O)C=C[C@H]1c2ccccc2[C@@H](OC)[C@@H]1C	-0.222% [at 14.3 µM]	
CCN(CC(=O)Nc1ccccc1OC)C(=O)CC1CC2CCC1C2 (stereo not given)	1.83%	
COc1ccccc1-c1c(C)nn2c(C)c(C(C)=O)cnc12	25.8%	
COc1ccc(Cc2nnc(N/N=C/c3ccccc3O)[nH]c2=O)cc1OC		3.98 µM (active)
COc1cccc(-c2nnc(NC(=O)c3ccc(S(=O)(=O)N(CC(C)C)CC(C)C)cc3)o2)c1		7.08 µM (active)
O=C(CSc1nnc(COc2ccc(Cl)cc2)n1Cc1ccco1)N1CCNC1=O	-12.1%	
CCOc1nc(-c2ccc(OC)cc2)ccc1-c1noc(-c2cc(OC)c(OC)c(OC)c2)n1	3.47%	
COc1ccc(C(=O)N2CCN(c3ccc(C(C)=O)cc3F)CC2)cc1S(=O)(=O)NC1CC1	-10.2%	
COc1ccccc1OCc1nc2ccccc2s1		10 µM (active)
COC(=O)c1ccc(OC(=O)c2cnccn2)cc1	-6.27% [at 46.1 µM]	
CC(=O)COc1ccc2c(-c3ccccc3)cc(=O)oc2c1	15.8%	
O=C1c2ccccc2C(=O)N1CCCCCCN1C(=O)c2ccccc2C1=O	0% [at 46.1 µM]	
COc1ccc2c(CNCCc3ccccc3C)c(C(=O)O)n(Cc3ccccc3C)c2c1	-8.31% [at 46.1 µM]	
COc1cc(C(=S)N2CCOCC2)cc(OC)c1OC(=O)c1ccc([N+](=O)[O-])cc1[N+](=O)[O-]	-14.6%	
CC(C(=O)NC1CCCC1)N1CCN(S(=O)(=O)c2ccccc2Cl)CC1 (stereo not given)	-29.2%	
CCCN(CCC)c1nc2c(C)cccn2c(=O)c1/C=C1/SC(=S)N(Cc2ccco2)C1=O	-2.89% [at 46.1 µM]	
O=C(Nc1c(Br)cc2c(c1Br)Cc1ccccc1-2)C(F)(F)F	-2.97% [at 46.1 µM]	
CCNC(=O)CCc1nc(-c2ccc(C)cc2)no1	24.1%	
CC(C=Cc1ccccc1)=NNS(=O)(=O)c1ccc([N+](=O)[O-])cc1	-16.9% [at 46.1 µM]	

Structure (SMILES)	activity change, negative = inhibition	Potency
CCCn1nc(C(=O)OCc2nc(N)nc(Nc3ccccc3C)n2)c2ccccc2c1=O	0.474%	
COC(=O)c1cc(C(=O)NC(C)C2CC3CCC2C3)cc([N+](=O)[O-])c1 (stereo not given)	1.88%	
Cc1ccc(Br)c(NS(=O)(=O)c2cccc(C(=O)N3CCNC(=O)C3)c2)c1	-10.2%	
O=C(/C=C/c1cccc([N+](=O)[O-])c1)OCC(=O)N1CCOCC1	-4.28%	
O=C(CCCCCCCC(=O)N1CCCCC1)N1CCCCC1	-5.69%	
O=C(Nc1ccc(Cl)c(Cl)c1)c1ccccc1NC(=O)C1CC=CCC1C(=O)O (stereo not given)	16.9% [at 46.1 µM]	
CCOC(=O)C1=C(NC(=S)NC(=O)c2ccccc2)c2ccccc2CC1(C)C		1.41 µM (active)
COc1ccc(/C=C2/SC(=O)N(CCCCCC(=O)Nc3ccccc3C(=O)O)C2=S)cc1		11.2 µM (active)
Cc1oc(-c2ccccc2)nc1Cn1c(SCc2cccc(C(F)(F)F)c2)nc2cccnc21	-28.6% [at 46.1 µM]	
CCC(C(=O)Nc1cc(OC)ccc1OC)n1c(=O)c(C(F)(F)F)nc2ccccc21 (stereo not given)	1.55% [at 46.1 µM]	
O=C1/C(=C\c2ccc([N+](=O)[O-])cc2)CS(=O)(=O)C/C1=C/c1ccc([N+](=O)[O-])cc1		3.55 µM (active)
O=C(CC(=O)c1cccnc1)c1ccccc1	-17.8% [at 46.1 µM]	
COCCN(CCOC)C(=S)Nc1ccccc1Cl	-7.1%	
COc1ccc(NS(=O)(=O)c2ccc(C)c(C(=O)NCC(c3cccs3)N3CCOCC3)c2)cc1 (stereo not given)	6.31%	
CC1=CC(C)(C)Nc2ccc(OC(=O)C(Cc3ccccc3)N3C(=O)C4CCCCC4C3=O)cc21 (stereo not given)		1.12 µM (active)
CCN(C(=O)COC(=O)c1ccccc1O)c1cccc2ccccc12	-16.7%	
O=C(NN=CC=Cc1ccccc1)C(O)C(O)C(=O)NN=CC=Cc1ccccc1 (stereo not given)	-0.517%	
CCOc1ccc(-n2c(SCC(=O)Nc3cc(C(=O)O)ccc3Cl)nc3ccccc3c2=O)cc1	7.66%	
O=C(Nc1ccn(Cc2ccccc2)n1)c1n[nH]c([N+](=O)[O-])c1Cl		7.31 µM (active)
C=CCN(CC=C)S(=O)(=O)c1ccc(C(=O)Nc2sc3c(c2C(N)=O)CCCCC3)cc1	-29.3%	
O=C(OC12CC3CC(CC(C3)C1)C2)c1ccc(NCc2cc(O)ccc2O)cc1		10 µM (active)
COc1ccccc1C(=O)Nc1ccccc1C(=O)Nc1ccccc1	7.61%	
Cc1ccc(SCCC(=O)OCC(=O)Nc2ncc(Cl)cc2Cl)cc1	-0.403%	
